# Source: PubChem BioAssay
# aSyn UTR act: Activators working through SNCA 5'UTR binding (MLPCN); alpha-synuclein 5'UTR reporter, activators screen; activity score, % (tested at 7.5 µM), hits read low; actives 7.1% (n = 300,000); AID 1814; in the data active = activity score below about -60%
# An asterisk follows results filed as active. Not all results are given here.
SMILES,aSyn UTR act
COc1ccc(/C(N)=N/OC(=O)C2CCCCC2)cc1,-131*
Cc1csc(N/N=C\c2cccnc2)n1,-116*
COc1cc(SC)ccc1C(=O)Nc1nc2ccccc2[nH]1,131
CC1=C(CC(=O)c2ccc(Cl)cc2)C(=O)c2ccccc2C1=O,-70*
C=CCn1cccc(C(=O)Nc2ccc(N(C)C)cc2)c1=O,-104*
COc1ccc(C(=O)CCc2ccccc2)cc1,-111*
O=[N+]([O-])c1ccc(N/N=C/c2cccs2)nc1,-187*
O=[N+]([O-])c1cccc(-c2nnn(C34CC5CC(CC(C5)C3)C4)n2)c1,-82*
CCCc1cc(C(=O)Nc2nnc(C)s2)cs1,-115*
CCCSc1ccc(C(=O)Nc2ccc(F)cc2F)cn1,-87*
CCc1ccc(NC(=O)c2ccc3ncsc3c2)cc1,-155*
Nc1ccc(N2CCCCC2)cc1N1CCCCC1,85
C[n+]1cn(/N=C/c2ccccc2)c2ccccc21,-87*
CCOCC(=O)Nc1nnc(C2CCCCC2)s1,-123*
Oc1c(CN2CCCCC2)cc(COCc2ccccc2)c2cccnc12,92
Cc1cc(SCC(=O)c2ccccc2)n2ncc(-c3ccccc3)c2n1,-138*
CCC(=O)Nc1cc(NC(=O)CSc2ncc(-c3ccc(F)cc3)n2Cc2ccco2)ccc1C,-226*
O=C1/C(=C\Nc2ccc(Cl)cc2)CCN1c1ncccn1,-158*
COCCCNC(=O)c1cc2c(-c3ccc(Cl)cc3)nn(C)c2s1,-72*
Cc1cc(NC(=O)c2ccc(C)c(C)c2)no1,-106*
CCC(=O)NCCc1nc2cc(NC(=O)c3ccco3)ccc2n1C,-73*
CCCCc1ccc(NC(=O)CC(C)(C)C)cc1,-159*
CC(=O)n1nc(-c2ccccc2)nc1NCc1ccc(N(C)C)cc1,-131*
Cn1c(SCc2ccccc2F)nnc1-c1ccccn1,-123*
CC(C)(C)c1ccc(NC(=O)c2ccccc2)c([N+](=O)[O-])c1,-100*
SMILES,aSyn UTR act
Cn1nnnc1SCC(=O)c1ccc2c(c1)OCCO2,-67*
Cc1ccc(Nc2nc(=O)c3cccnc3s2)cc1,-228*
Cc1ccc(NCc2nc3ccccc3n2C)cc1,-111*
O=C(NC(=O)c1ccc(Cl)cc1)OC1CCCCC1,-91*
Cc1cc(C)n(-c2ccc3cccc(NS(C)(=O)=O)c3n2)n1,90
CC(C)(C)c1cc(NC(=O)c2cccc([N+](=O)[O-])c2)no1,-111*
Cc1ccc(OCCCCCCN2CCNCC2)cc1,-64*
COc1ccc(NC(=O)N2CCCC(c3nc(-c4ccc(C(C)C)cc4)no3)C2)cc1 (stereo not drawn),-164*
Cc1ccc(-c2nn(-c3ccccc3)cc2/C=N/NS(=O)(=O)c2ccccc2)cc1,-76*
COc1ccc(-c2c(-c3cc(OC)c(OC)c(OC)c3)noc2C)cn1,76
C/C(=N\NC(=O)COc1ccccc1F)c1cc2ccccc2o1,-133*
O=C(NNC(=O)C(c1ccccc1)c1ccccc1)c1ccccn1,72
O=C(Nc1c2c(nn1-c1ccc(F)cc1)CS(=O)(=O)C2)C1CCCC1,-62*
C=CC(C)N1C(=O)S/C(=C\c2ccc(N3CCOCC3)cc2C)C1=O (stereo not drawn),-120*
COc1ccc(Cl)cc1NC(=O)CN(C)CC(=O)Nc1ccccc1N1CCOCC1,112
O=C(N/N=C/c1c[nH]c2ccc(Br)cc12)c1ccccn1,-63*
Cc1ccccc1C(=O)Oc1ccc(-c2csnn2)cc1,-68*
O=c1oc2ccccc2cc1-c1ccc(O)cc1,-101*
CC1CCCN(c2ccc(C(=O)NCc3cccs3)cn2)C1 (stereo not drawn),-85*
O=C(/C=C/c1ccccc1)c1ccc2c(c1)OCO2,-206*
Cc1sc(NC(=O)c2ccccc2F)c(CN2CCCCC2C)c1C (stereo not drawn),-296*
O=C(NC(=S)Nc1ccc2c(c1)C(=O)c1ccccc1C2=O)c1ccc(F)cc1,-141*
Cc1nc2ccccn2c1C(=O)Nc1ccc(Cl)cc1,-160*
COc1ccccc1CNC(=O)Cc1ccccc1,-77*
N#Cc1c(N2CCOCC2)nsc1-c1ccccc1,-68*
SMILES,aSyn UTR act
COc1ccc2c(c1)C(C)=CC(C)(C)N2S(=O)(=O)c1ccc(Br)cc1,-86*
O=C(NC(=S)Nc1cccnc1Cl)c1ccc(Cl)cc1,-154*
COC(=O)Cc1nc(NC(=O)c2cccs2)sc1C,-82*
CCOC(=O)C(NC(=O)c1ccccc1Cl)(Nc1ccc(C)c(C)c1)C(F)(F)F (stereo not drawn),-81*
COc1ccc(Nc2oc(-c3ccc(OC)cc3)nc2C#N)cc1,-132*
CCCC(C)C(=O)Nc1ccc2c(c1)OCCO2 (stereo not drawn),-77*
S=C(Nc1ccccc1)Nc1ccc2cn[nH]c2c1,-75*
COc1ccc(C(=O)/C=C/c2ccccc2C(F)(F)F)cc1,-68*
O=C(N/N=C/C=C/c1ccccc1)c1cc2c(ccc3ccccc32)o1,-80*
O=C(NNC(=S)Nc1ccccc1)c1ccccc1[N+](=O)[O-],-77*
COc1cc(-c2nnc3n2N=C(c2ccccc2)CS3)cc(OC)c1OC,63
O=C(Nc1ccc(Br)cc1)C1Cc2ccccc2O/C1=N\O (stereo not drawn),-158*
COc1ccccc1OCC(=O)Nc1nc(C)c(C)s1,-83*
Cc1cc(Cl)ccc1Nc1ncccc1C(N)=O,-154*
Cc1ccc(NC(=O)c2ccc([N+](=O)[O-])cc2Cl)nc1,-119*
O=C(CSc1ncnc2c1oc1ccccc12)c1cccs1,-125*
Clc1ccccc1-c1nnc(-c2cccnc2)o1,-139*
Cc1cccc(-c2ncc(S(=O)(=O)C(C)(C)C)c(N)n2)c1,-84*
O=C(Nc1cnc2ccccc2c1)N1CCOCC1,-109*
Cn1ccnc1SCc1cn2ccccc2n1,-105*
Clc1ccccc1/C=C/c1ccnc2ccccc12,-109*
c1ccc(CN2CCN(c3cnc4ccccc4n3)CC2)cc1,-208*
CCN(CC)C(=O)Oc1ccc2c(c1)O/C(=C\c1ccco1)C2=O,-116*
CCOc1ccc(NC(=O)C(C)Oc2ccccc2C(=O)Nc2ccc(C)c(Cl)c2)cc1 (stereo not drawn),-126*
Cc1cc(NC(=O)Cc2ccsc2)ccc1Br,-112*
SMILES,aSyn UTR act
O=C(Nc1ccc2ccccc2n1)Nc1cccs1,-62*
CN(C)/C=N/C(=S)Nc1ccc(Br)cc1F,-108*
O=C(COc1ccc2ccccc2c1)Nc1cccnc1Cl,-77*
CCCCOc1ccc(C(=O)Nc2ccc3c(c2)OCO3)cc1,-93*
Cc1ccc(NC(=O)CSc2ncccc2C(=O)Oc2cccc([N+](=O)[O-])c2)cc1Cl,-157*
COc1cc(/C=C(\C#N)C(=O)Nc2cccc(C(=O)O)c2)ccc1OCc1ccc(F)cc1,-90*
Cc1ccc(N(C)C(=O)c2ccc3c(Cl)c4c(nc3c2)CCC4)cc1C,-136*
COc1ccc(-c2cc(C(=O)NCC3CCCO3)c3cc(C)ccc3n2)cc1 (stereo not drawn),-67*
COC(=O)c1ccc(COc2ccccc2/C=C(\C#N)C(=O)Nc2c(C)cccc2C)cc1,-82*
Cc1ccc(O)c(/C=N/NC(=O)Cc2ccc(Cl)cc2)c1,61
N#C/C(=C\c1ccc(OC(=O)c2cccs2)cc1)c1nc2ccccc2[nH]1,-153*
Cc1csc(NC(=O)c2ccccc2O)n1,-84*
Cc1cc(C)n2nc(Nc3ccccc3)cc2n1,-165*
